From PubChem BioAssay
D1 antagonist: blocks dopamine activation of the human D1 receptor; P21728; HEK293 TREx D1 cells, calcium flux, dopamine EC80; active compounds read low; activity change, negative = inhibition, % at 10 µM; 3.2% of 360,000 active; in the data active = activity change below about -30%
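Compound effects on dopamine-evoked calcium signalling were measured in tetracycline-induced HEK293 Trex D1 cells. Dopamine at EC80 followed a 180 s compound pre-read, and fluorescence was tracked kinetically for 180 s more.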
D1 agonist: activates the human D1 dopamine receptor; 1% of 360,000 active; P21728; HEK293 T-REx D1 cells, calcium flux, agonist mode; activation, % at 2 µM; in the data active = activation above about 30%
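Tetracycline-induced HEK293 TREx D1 cells, force-coupled to calcium signalling, were dye-loaded with a no-wash calcium kit. Compound was pin-added after a 10 s baseline. Fluorescence was read kinetically at 1 cycle/s for 180 s, with calcium rises flagged as agonism.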
DRD3 agonist: agonists of human D3 dopamine receptor; P35462; D3R DiscoveRx beta-arrestin cells, luminescence, 90 min; max activation, %; 0.58% of 410,000 active; AID 652048; in the data active = max activation above about 30%
Target sequence (P35462 whole entry, looked up): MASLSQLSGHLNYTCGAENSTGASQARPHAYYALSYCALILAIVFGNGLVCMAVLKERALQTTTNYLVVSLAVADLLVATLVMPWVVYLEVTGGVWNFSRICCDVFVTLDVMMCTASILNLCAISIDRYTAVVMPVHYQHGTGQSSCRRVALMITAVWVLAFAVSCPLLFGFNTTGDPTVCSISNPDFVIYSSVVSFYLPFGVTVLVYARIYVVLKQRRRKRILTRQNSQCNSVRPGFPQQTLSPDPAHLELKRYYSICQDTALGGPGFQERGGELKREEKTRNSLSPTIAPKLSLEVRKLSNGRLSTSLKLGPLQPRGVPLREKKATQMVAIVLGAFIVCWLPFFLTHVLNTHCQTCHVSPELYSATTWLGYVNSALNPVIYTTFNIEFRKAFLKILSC
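Cells at 1500/well, incubated overnight, then treated with pinned compounds (dopamine as control) for 90 min at 37 degrees C. DiscoveRx reagent added for 30 - 60 minutes at room temperature; luminescence read.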
DRD3 antagonist: blocks the human D3 dopamine receptor. D3R cells, DiscoveRx beta-arrestin luminescence, antagonist mode; active compounds read low. P35462. max response, negative = inhibition, %. 2.5% of 360,000 active; in the data active = max response below about -50%; inconclusive = no clear call, values can overlap the other calls
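Cells expressing the human receptor were seeded at 1500 cells/well, incubated overnight at 37 degrees C in 5% CO2, then exposed to library compounds with dopamine controls for 90 minutes at 37 degrees C before luminescent detection.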
D1 potentiator: human D1 dopamine receptor positive modulation | P21728 | HEK293 TREx D1 cells, calcium flux, dopamine EC20 potentiation | potentiation, % at 10 µM | 0.036% of 360,000 active | AID 504651; in the data active = potentiation above about 30%
Each line names hits and unclear results; the compound was inactive in the other large screens; ! = not active in a repeat. Most compounds without a hit are left out; they make up all but 6.1% or so of the library.

O=C(O)c1ccc2c(c1)C(=O)N([C@H](Cc1ccc(C(F)(F)F)cc1)C(=O)O)C2=O	D1 antagonist -47.8 (no result: DRD3 agonist, DRD3 antagonist)
O=C(CCN1CCC(c2ccccc2)C1)c1cccs1 (centres undefined)	DRD3 antagonist -66.2
Cc1cccc(C)c1NC(=O)Cn1nnc(C(=O)Nc2ccc(F)cc2F)c1N	none
Cc1ccc(-c2cc(-c3coc4ccccc4c3=O)c3c(n2)-c2ccccc2OC3)cc1	none (no result: DRD3 antagonist)
COc1ccc(C(=O)C(OC(=O)c2ccccc2Cl)c2ccccc2)cc1 (centres undefined)	D1 antagonist -33
COc1ccc(C(CNC(=O)c2cccc(S(=O)(=O)Nc3ccc(F)cc3)c2)N2CCCCC2)cc1 (centres undefined)	DRD3 antagonist -72 (no result: D1 antagonist, D1 agonist, D1 potentiator)
CCN(Cc1ccccc1)S(=O)(=O)c1ccc(C(=O)N(CCCN(C)C)c2nc3cc4c(cc3s2)OCCO4)cc1	D1 antagonist -41.5, DRD3 antagonist inconclusive
COc1ccc(C2=NN(CC(=O)NCCc3ccc(OC)c(OC)c3)C(=O)CC2)cc1	none (no result: DRD3 antagonist)
Cc1ccc(CNC(=O)CSc2ncc3c(n2)-c2ccc(Cl)cc2N(Cc2ccccc2)S3(=O)=O)cc1	none (no result: DRD3 antagonist)
COCC1CCN(C(=O)c2ccc(OC3CCN(Cc4ccccn4)CC3)cc2)C1 (centres undefined)	none
Cc1c(N/N=C(\C#N)C(=O)c2ccc(Cl)cc2)c(=O)n(-c2ccccc2)n1C	DRD3 antagonist -80
COc1cccc(-c2nn(-c3ccccc3)cc2/C=C(/NC(=O)c2ccccc2)C(=O)O)c1	none
COc1ccc(CC(=O)NNC(=O)CCc2ccccc2)cc1OC	D1 antagonist -34
CC(CC(=O)N1CCN(c2ccccc2F)CC1)c1ccccc1 (centres undefined)	D1 antagonist -32.1
CCOC(=O)C1CCCN(C(=O)c2cccc(C(F)(F)F)c2)CC1 (centres undefined)	none (no result: D1 antagonist, D1 agonist, D1 potentiator)
COc1ccc(CC(=O)Nc2c(C(=O)N3CCN(c4ccccc4OC)CC3)oc3ccccc23)cc1OC	none
CN1CCN(C(=O)CSc2nnc(COc3ccccc3)o2)CC1	none
Cc1cc(C)cc(NC(=S)N2CCN(C(=O)c3ccco3)CC2)c1	D1 antagonist -39
O=C(Cn1nc(CNc2ccc(Cl)cc2)[n+]2c1CCCCC2)c1ccccc1	none
O=c1c(Cl)c(Cl)cnn1Cc1nnc(-c2ccccc2Br)o1	D1 agonist 235.9, DRD3 antagonist -80.9
COc1cccc(C(=O)Nc2c3c(nn2-c2ccc([N+](=O)[O-])cc2)CS(=O)(=O)C3)c1	none
COC(=O)C1=CN(c2ccc(OC)cc2)C=C(C(=O)OC)C1c1ccc(C)c([N+](=O)[O-])c1	none
Cc1ccc(S(=O)(=O)NCc2ccc(N3CCN(C(=O)OC(C)(C)C)CC3)cc2)cc1	none
CCCN(Cc1cc2ccccc2[nH]c1=O)C(=O)c1cccc([N+](=O)[O-])c1	none
Cc1ccc(C)c(NC(=O)CN2C(=O)NC(CCc3ccccc3)C2=O)c1 (centres undefined)	none (no result: D1 antagonist, D1 agonist, D1 potentiator)
COc1cc(C(=S)N2CCOCC2)ccc1OC(=O)c1ccccc1[N+](=O)[O-]	D1 antagonist -33
O=S(=O)(c1ccc(Cl)cc1)c1nc(-c2ccccc2F)oc1NCCCN1CCOCC1	DRD3 antagonist -60.3
CCCCC(=O)N(C)c1c(CC)nc2c(OCCC3CCCCC3)cccn12	DRD3 antagonist -71.1 (no result: D1 antagonist, D1 agonist, D1 potentiator)
COC(=O)c1ccc(NC(=O)CN2C(=O)C3C4C=CC(C4)C3C2=O)cc1 (centres undefined)	none
Cc1cc(C)n(C2CC(=O)N(c3cc(Cl)cc(Cl)c3)C2=O)n1 (centres undefined)	none
C[C@@H]1C(=O)O[C@@H]2CC34[C@H]5C[C@@H](C(C)(C)C)C36[C@H](OC(=O)[C@@H]6O)OC4(C(=O)O5)[C@@]12O (some centres undefined)	D1 antagonist -38.1
CCN(CC)S(=O)(=O)c1ccc(N2CCOCC2)c(NC(=O)C2CCCO2)c1 (centres undefined)	none
c1ccc(N2CCN(Cc3ccsc3)CC2)nc1	DRD3 agonist 53.1, DRD3 antagonist inconclusive
O=C(Nc1ccc([N+](=O)[O-])cc1)c1ccc(Cn2cc([N+](=O)[O-])cn2)cc1	none
Oc1c(Br)cc(Br)cc1/C=N/N1CCN(Cc2ccccc2)CC1	DRD3 antagonist -80.4
COc1ccccc1NC(=O)NNC(=O)c1ccc2ccccc2c1O	D1 antagonist -35.6
Cc1csc(NC(=O)CSc2ncnc3c2cnn3-c2ccccc2Cl)n1	D1 antagonist -31
COc1ccc(C(CCN2CCN(c3ccccc3)CC2)c2c(OC)cc(OC)c3c(-c4ccccc4)cc(=O)oc23)cc1 (centres undefined)	D1 antagonist -41.6, DRD3 antagonist -53.2
COc1ccc(OC)c(CCNC(=O)c2cccc(NC3=NC4CS(=O)(=O)CC4S3)c2)c1 (centres undefined)	none
COc1ccccc1NS(=O)(=O)c1ccc(Cl)c(NC(=S)NC(=O)C2CCCC2)c1	none
COC1=C(OC)C(=O)C(CCCCCCCCCCO)=C(C)C1=O	D1 antagonist -41 (no result: DRD3 antagonist)
CCc1ccc2c(CN(C)Cc3ccccc3OC)cc(=O)oc2c1	D1 antagonist -30.9
O=C(CSc1nn(-c2ccccc2)c(=S)s1)NC1CCS(=O)(=O)C1 (centres undefined)	none
O=C(N/N=C/c1cc(Br)cc(Br)c1O)c1ccncc1	D1 agonist 54
COc1ccc2nc(SCC(=O)Nc3ccc(S(=O)(=O)N4CCCC4)cc3)c(C#N)cc2c1	none
Cc1noc(C)c1C(=O)N(CC(C)C)c1nc2ccccc2s1	none
COc1cc(NC(=O)c2cccc3c2C(=O)N(C2CCCCC2)C3)cc(OC)c1OC	D1 antagonist -77.6!
COc1cc(NS(C)(=O)=O)ccc1Nc1c2ccccc2nc2ccccc12	D1 antagonist -49
Cc1ccc(C(=O)Nc2ccccc2Sc2ccccc2)cc1	DRD3 antagonist inconclusive
CS(=O)(=O)N1CCc2cc(C(=O)Nc3ccc(Cl)cc3)ccc21	DRD3 agonist 93.7, DRD3 antagonist inconclusive
COC(=O)c1ccc(OCC2c3cc(OC)c(OC)cc3CCN2C(=O)c2cccc(C)c2)cc1 (centres undefined)	D1 antagonist -32.7 (no result: DRD3 antagonist)
CNCC[C@@H](Oc1ccccc1C)c1ccccc1	DRD3 antagonist -57 (no result: D1 antagonist, D1 agonist, D1 potentiator)
O=C(Cn1c(=O)n(Cc2ccco2)c(=O)c2cccnc21)Nc1ccccc1F	none (no result: DRD3 antagonist)
CN(c1ccccc1)S(=O)(=O)c1ccc(Cl)c(C(=O)Nc2ccc(-c3nc4ccccc4[nH]3)cc2)c1	D1 antagonist -30
C#C[C@]1(OC(C)=O)CC[C@H]2[C@@H]3CCC4=C/C(=N/O)CC[C@@H]4[C@H]3CC[C@@]21CC	DRD3 agonist 37 (no result: D1 antagonist, D1 agonist, DRD3 antagonist, D1 potentiator)
O=C(O)c1cc(NS(=O)(=O)c2ccc3ccccc3c2)ccc1O	DRD3 antagonist -108
O=C(N/N=C/c1ccccc1[N+](=O)[O-])c1ccc2c(c1)OCCO2	none
Cc1ccc2c(Sc3ccc(Cl)cc3)c(C(=O)NCCC(C)C)[nH]c2c1	none (no result: DRD3 antagonist)
COc1ccc(NC(=O)c2cc(S(=O)(=O)N3CCOCC3)ccc2C)cc1S(=O)(=O)N1CCOCC1	none (no result: D1 antagonist, D1 agonist, D1 potentiator)
C[C@@H]1NC(=O)N(CCCn2ccnc2)C1=O	none
CN(C)c1ccc(/C=C2/NC(=O)NC2=O)cc1	none
O=C(CCC(=O)N1CCN(c2ccc(Cl)c(Cl)c2)CC1)c1ccccc1	none
O=c1[nH]c(Nc2ccccc2)cc2ccccc12	D1 agonist 37.8
Cc1ccc(NC(=O)Cn2nnc3ccccc3c2=O)cc1	none
Cc1[nH]c2ccccc2c1/C=C/C(=O)c1ccccc1	D1 agonist 41, DRD3 antagonist inconclusive
CCN(C[C@H]1N[C@@](CC)(C(=O)OC)[C@H]2C(=O)N(Cc3ccccc3)C(=O)[C@@H]12)C(=O)c1ccc(F)cc1	none (no result: D1 antagonist, D1 agonist, D1 potentiator)
N#CC1=C(Nc2ccccc2)SC=C(c2ccc(Cl)c(Cl)c2)N=C1N1CCOCC1	D1 antagonist -60
